Assay results published in the supplement of paper PMC10849652.
The full data set covers some 7,900 targets. This sample favours those with a hit. About 0.6% of all pairs of compound and target were hits.

Tests used:
Assay in all cases: log2 fold change, soluble protein after heating vs DMSO (PISA); higher = thermal stabilisation; K562 cells, 10 uM, 30 min; active = over 0.2 and 3.5 SD of the protein, either way, in both replicates (recomputed)
[1] = compound: COC1=CC=C(C=C1)CN2C=CC3=C2C=C(C=C3)C(=O)NO
In short: (§1)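 Soluble protein was defined as the supernatant after 21,000xg for 90 min. It came from K562 cells at 2×10^6 cells/mL given 10 μM compound for 30 min, heated in aliquots for 3 min across 48°C-58°C, pooled, and extracted in PBS with 0.5% NP-40 at 4°C, and was quantified by TMTpro 16plex LC-MS/MS with equalised channel sums. Thermal stability against control samples, from duplicates, is reported as log2 fold change.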

[2] = compound: CON(C)C(=O)N1N=C(c2cc(F)ccc2F)S[C@@]1(CCCN)c1ccccc1 [filanesib]
In short: as §1

[3] = compound: CO[C@H]1C[C@@H]2CC[C@@H](C)[C@@](O)(O2)C(=O)C(=O)N2CCCC[C@H]2C(=O)O[C@H]([C@H](C)C[C@@H]2CC[C@H](n3cnnn3)[C@H](OC)C2)CC(=O)[C@H](C)/C=C(\C)[C@@H](O)[C@@H](OC)C(=O)[C@H](C)C[C@H](C)/C=C/C=C/C=C/1C [zotarolimus]
In short: as §1

[4] = compound: COc1cc(C(=O)O)ccc1NC(=O)[C@@H]1N[C@@H](CC(C)(C)C)[C@](C#N)(c2ccc(Cl)cc2F)[C@H]1c1cccc(Cl)c1F [idasanutlin]
In short: as §1

[5] = compound: COc1cc(Nc2ncc3c(n2)-c2ccc(Cl)cc2C(c2c(F)cccc2OC)=NC3)ccc1C(=O)O [alisertib]
In short: as §1

[6] = compound: COc1cc2nc(-c3cc(F)ccc3O)nc(N[C@@H]3CNC[C@H]3C(C)(C)O)c2cc1OC
In short: as §1

[7] = compound: COc1cc2ncnc(Nc3ccc(F)c(Cl)c3)c2cc1OCCCN1CCOCC1 [gefitinib]
In short: as §1

[8] = compound: COc1cccc2cc(-c3nc([C@H]4CC[C@H](C(=O)O)CC4)n4ncnc(N)c34)[nH]c12
In short: as §1

[9] = compound: CS(=O)(=O)CCNCc1ccc(-c2ccc3ncnc(Nc4ccc(OCc5cccc(F)c5)c(Cl)c4)c3c2)o1 [lapatinib]
In short: as §1

[10] = compound: CS(=O)(=O)N1CCN(Cc2cc3nc(-c4cccc5[nH]ncc45)nc(N4CCOCC4)c3s2)CC1 [pictilisib]
In short: as §1

[11] = compound: CS(=O)(=O)c1ccc(-c2cnc(N)c(C(=O)Nc3ccccc3)n2)cc1
In short: as §1

[12] = compound: C[C@@H](Oc1cc(-c2cnn(C3CCNCC3)c2)cnc1N)c1c(Cl)ccc(F)c1Cl [crizotinib]
In short: as §1

[13] = compound: C[C@@H]1COCCN1C2=NC(=NC(=C2)C3(CC3)S(=O)(=O)C)C4=C5C=CNC5=CC=C4
In short: as §1

[14] = compound: C[C@H](C1=CC=C(C=C1)C(=O)NC2=C3C=CNC3=NC=C2)N
In short: as §1

[15] = compound: C[C@H](Nc1ncnc2nc[nH]c12)c1cc2cccc(Cl)c2c(=O)n1-c1ccccc1 [duvelisib]
In short: as §1

[16] = compound: Cc1cc(Nc2cc(CN3CCOCC3)c3nc(C)c(Cc4ccc(Cl)cc4F)n3n2)n[nH]1 [gandotinib]
In short: as §1

[17] = compound: Cc1cc(Nc2cc(N3CCN(C)CC3)nc(Sc3ccc(NC(=O)C4CC4)cc3)n2)n[nH]1 [tozasertib]
In short: as §1

[18] = compound: Cc1cc(SCc2sc(-c3ccc(C(F)(F)F)cc3)nc2C)ccc1OCC(=O)O
In short: as §1

[19] = compound: Cc1ccc(-n2nc(C(C)(C)C)cc2NC(=O)Nc2ccc(OCCN3CCOCC3)c3ccccc23)cc1 [doramapimod]
In short: as §1

[20] = compound: Cc1ccc(C(=O)N(CCCN)[C@@H](c2nc3cc(Cl)ccc3c(=O)n2Cc2ccccc2)C(C)C)cc1 [ispinesib]
In short: as §1

Measured: log2 fold change

SSR4 (UniProt P51571)
Chain of UniProt P51571 (P51571 whole entry, looked up): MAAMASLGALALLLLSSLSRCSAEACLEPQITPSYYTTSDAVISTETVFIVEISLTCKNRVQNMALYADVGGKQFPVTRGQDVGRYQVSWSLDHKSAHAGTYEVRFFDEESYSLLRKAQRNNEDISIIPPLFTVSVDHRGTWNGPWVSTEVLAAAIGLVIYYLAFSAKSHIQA
inactive: [1] -0.015 | [2] -0.052 | [3] 0.036 | [4] -0.012 | [5] -0.004 | [6] 0.08 | [7] -0.023 | [8] 0.047 | [9] -0.05 | [10] 0.106 | [11] -0.004 | [12] 0.001 | [13] 0.081 | [14] -0.054 | [15] 0.06 | [16] -0.055 | [17] 0.029 | [18] 0.033 | [19] -0.019 | [20] -0.045

SSB (UniProt P05455)
inactive: [1] -0.036 | [2] 0.049 | [3] -0.063 | [4] 0 | [5] -0.046 | [6] -0.132 | [7] -0.016 | [8] -0.101 | [9] -0.031 | [10] -0.042 | [11] -0.159 | [12] 0.022 | [13] -0.085 | [14] -0.05 | [15] -0.033 | [16] -0.103 | [17] 0.048 | [18] 0.003 | [19] 0.013 | [20] -0.02

SNUPN (UniProt O95149)
Chain of UniProt O95149 (O95149 whole entry, looked up): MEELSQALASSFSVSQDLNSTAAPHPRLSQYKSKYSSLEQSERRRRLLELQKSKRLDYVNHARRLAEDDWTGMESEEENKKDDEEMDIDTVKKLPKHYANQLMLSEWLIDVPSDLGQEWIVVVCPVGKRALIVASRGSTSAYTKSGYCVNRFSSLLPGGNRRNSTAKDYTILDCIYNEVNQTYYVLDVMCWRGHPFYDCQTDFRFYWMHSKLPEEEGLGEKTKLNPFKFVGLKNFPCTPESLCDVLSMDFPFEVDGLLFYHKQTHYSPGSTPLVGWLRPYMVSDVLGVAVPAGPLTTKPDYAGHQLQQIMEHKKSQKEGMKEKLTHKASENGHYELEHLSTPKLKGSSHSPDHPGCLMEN
inactive: [1] 0.001 | [2] -0.09 | [3] -0.007 | [4] 0.05 | [5] -0.013 | [6] -0.05 | [7] 0.014 | [8] 0.005 | [9] 0.019 | [10] -0.021 | [11] 0.019 | [12] -0.187 | [13] 0.045 | [14] -0.007 | [15] -0.001 | [16] -0.074 | [17] 0.017 | [18] -0.014 | [19] -0.007 | [20] 0.029

TGFBR1 isoform 2 (UniProt P36897)
Chain of UniProt P36897 (P36897 whole entry, looked up): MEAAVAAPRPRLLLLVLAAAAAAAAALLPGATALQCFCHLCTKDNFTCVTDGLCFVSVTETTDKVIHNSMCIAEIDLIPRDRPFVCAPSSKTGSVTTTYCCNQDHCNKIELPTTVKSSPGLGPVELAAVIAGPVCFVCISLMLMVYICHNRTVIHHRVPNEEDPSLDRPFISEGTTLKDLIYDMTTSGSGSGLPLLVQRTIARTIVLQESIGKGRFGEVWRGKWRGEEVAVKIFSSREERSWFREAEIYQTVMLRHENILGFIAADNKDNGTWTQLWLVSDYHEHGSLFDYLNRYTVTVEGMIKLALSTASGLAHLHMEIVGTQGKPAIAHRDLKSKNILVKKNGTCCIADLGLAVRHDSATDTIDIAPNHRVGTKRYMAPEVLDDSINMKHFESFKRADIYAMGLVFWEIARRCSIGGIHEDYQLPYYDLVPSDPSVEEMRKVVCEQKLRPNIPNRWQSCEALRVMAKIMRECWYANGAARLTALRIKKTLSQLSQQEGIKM
active: [11] 0.254
inactive: [1] 0.004 | [2] -0.001 | [3] -0.217 | [4] -0.007 | [5] -0.05 | [6] 0.06 | [7] -0.029 | [8] -0.041 | [9] 0.063 | [10] -0.073 | [12] 0.133 | [13] -0.031 | [14] 0.024 | [15] -0.019 | [16] 0.101 | [17] 0.026 | [18] 0.014 | [19] -0.005 | [20] -0.156

THADA (UniProt Q6YHU6)
inactive: [1] 0.019 | [2] -0.18 | [3] -0.008 | [4] -0.081 | [5] -0.022 | [6] -0.03 | [7] -0.031 | [8] 0.014 | [9] 0.012 | [10] -0.014 | [11] 0.01 | [12] -0.168 | [13] 0.05 | [14] 0.018 | [15] 0.046 | [17] -0.052 | [18] 0.083 | [19] 0.001 | [20] -0.133
active: [16] -0.239

SUCLA2 (UniProt Q9P2R7)
Chain of UniProt Q9P2R7 (Q9P2R7 whole entry, looked up): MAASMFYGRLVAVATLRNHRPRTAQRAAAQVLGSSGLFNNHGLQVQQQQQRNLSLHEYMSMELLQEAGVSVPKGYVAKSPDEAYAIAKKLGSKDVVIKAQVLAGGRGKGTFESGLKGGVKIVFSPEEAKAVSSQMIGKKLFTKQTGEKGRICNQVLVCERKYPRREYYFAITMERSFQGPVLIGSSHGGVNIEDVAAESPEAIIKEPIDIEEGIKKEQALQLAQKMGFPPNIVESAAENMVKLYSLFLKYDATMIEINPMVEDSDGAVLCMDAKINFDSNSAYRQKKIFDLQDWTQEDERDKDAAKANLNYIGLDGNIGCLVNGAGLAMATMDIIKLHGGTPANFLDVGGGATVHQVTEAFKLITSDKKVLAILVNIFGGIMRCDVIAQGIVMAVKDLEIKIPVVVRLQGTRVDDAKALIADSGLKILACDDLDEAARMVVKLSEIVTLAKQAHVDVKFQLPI
inactive: [1] -0.004 | [2] -0.096 | [3] 0.01 | [4] -0.074 | [5] 0.104 | [6] 0.093 | [7] 0.022 | [8] 0.018 | [9] -0.05 | [10] 0.109 | [11] 0.034 | [12] 0.001 | [13] 0.087 | [14] -0.011 | [15] 0.04 | [16] -0.058 | [17] -0.043 | [18] 0.012 | [19] 0.003 | [20] -0.064

SRSF4 (UniProt Q08170)
Chain of UniProt Q08170 (Q08170 whole entry, looked up): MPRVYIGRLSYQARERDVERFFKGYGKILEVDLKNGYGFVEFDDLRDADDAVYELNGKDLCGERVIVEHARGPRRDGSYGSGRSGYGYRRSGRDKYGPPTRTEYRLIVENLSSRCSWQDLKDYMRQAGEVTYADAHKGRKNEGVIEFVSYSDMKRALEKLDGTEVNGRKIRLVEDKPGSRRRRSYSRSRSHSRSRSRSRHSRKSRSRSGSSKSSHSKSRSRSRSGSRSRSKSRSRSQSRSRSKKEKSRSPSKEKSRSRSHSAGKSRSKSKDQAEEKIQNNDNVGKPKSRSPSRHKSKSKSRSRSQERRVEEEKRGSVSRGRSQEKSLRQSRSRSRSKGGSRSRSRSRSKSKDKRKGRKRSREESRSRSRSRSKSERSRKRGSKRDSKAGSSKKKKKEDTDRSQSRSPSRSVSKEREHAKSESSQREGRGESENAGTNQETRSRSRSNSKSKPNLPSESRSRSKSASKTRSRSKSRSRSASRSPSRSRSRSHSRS
inactive: [1] -0.085 | [2] 0.234 | [3] 0.053 | [4] 0.207 | [5] -0.137 | [6] -0.04 | [7] -0.014 | [8] -0.089 | [9] 0.137 | [10] -0.007 | [11] -0.055 | [12] 0.011 | [13] -0.248 | [14] 0 | [15] -0.064 | [16] 0.077 | [17] 0.071 | [18] 0.031 | [19] 0.073 | [20] -0.021

TBC1D10B (UniProt Q4KMP7)
Chain of UniProt Q4KMP7 (Q4KMP7 whole entry, looked up): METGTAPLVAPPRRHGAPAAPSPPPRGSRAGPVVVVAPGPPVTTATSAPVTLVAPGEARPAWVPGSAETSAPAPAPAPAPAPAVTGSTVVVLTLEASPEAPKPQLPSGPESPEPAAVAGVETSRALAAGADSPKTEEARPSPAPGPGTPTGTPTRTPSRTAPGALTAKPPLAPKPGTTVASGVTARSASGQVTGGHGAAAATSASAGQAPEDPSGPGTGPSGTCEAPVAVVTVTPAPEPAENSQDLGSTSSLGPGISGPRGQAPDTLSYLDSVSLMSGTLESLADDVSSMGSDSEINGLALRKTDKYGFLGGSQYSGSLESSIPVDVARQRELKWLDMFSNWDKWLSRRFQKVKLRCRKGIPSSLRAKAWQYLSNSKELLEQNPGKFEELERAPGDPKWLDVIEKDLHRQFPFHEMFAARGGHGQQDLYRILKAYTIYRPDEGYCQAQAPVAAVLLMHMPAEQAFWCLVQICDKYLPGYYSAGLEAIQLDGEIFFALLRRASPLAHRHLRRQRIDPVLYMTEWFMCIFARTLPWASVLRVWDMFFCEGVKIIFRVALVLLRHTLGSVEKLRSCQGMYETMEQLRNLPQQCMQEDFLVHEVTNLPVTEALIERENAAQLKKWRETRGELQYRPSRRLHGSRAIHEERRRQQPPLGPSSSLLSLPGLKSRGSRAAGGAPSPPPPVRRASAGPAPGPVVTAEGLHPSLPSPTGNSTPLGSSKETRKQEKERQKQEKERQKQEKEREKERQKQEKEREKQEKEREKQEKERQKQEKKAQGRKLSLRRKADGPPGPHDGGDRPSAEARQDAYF
inactive: [1] -0.001 | [2] 0.062 | [3] 0.011 | [4] 0.032 | [5] -0.088 | [6] -0.088 | [7] 0.008 | [8] -0.042 | [9] 0.041 | [10] -0.002 | [11] 0.012 | [12] -0.04 | [13] 0.013 | [14] -0.153 | [15] 0 | [16] 0.046 | [17] -0.022 | [18] 0.092 | [19] 0.021 | [20] 0.083

TARS2 (UniProt Q9BW92)
Chain of UniProt Q9BW92 (Q9BW92 whole entry, looked up): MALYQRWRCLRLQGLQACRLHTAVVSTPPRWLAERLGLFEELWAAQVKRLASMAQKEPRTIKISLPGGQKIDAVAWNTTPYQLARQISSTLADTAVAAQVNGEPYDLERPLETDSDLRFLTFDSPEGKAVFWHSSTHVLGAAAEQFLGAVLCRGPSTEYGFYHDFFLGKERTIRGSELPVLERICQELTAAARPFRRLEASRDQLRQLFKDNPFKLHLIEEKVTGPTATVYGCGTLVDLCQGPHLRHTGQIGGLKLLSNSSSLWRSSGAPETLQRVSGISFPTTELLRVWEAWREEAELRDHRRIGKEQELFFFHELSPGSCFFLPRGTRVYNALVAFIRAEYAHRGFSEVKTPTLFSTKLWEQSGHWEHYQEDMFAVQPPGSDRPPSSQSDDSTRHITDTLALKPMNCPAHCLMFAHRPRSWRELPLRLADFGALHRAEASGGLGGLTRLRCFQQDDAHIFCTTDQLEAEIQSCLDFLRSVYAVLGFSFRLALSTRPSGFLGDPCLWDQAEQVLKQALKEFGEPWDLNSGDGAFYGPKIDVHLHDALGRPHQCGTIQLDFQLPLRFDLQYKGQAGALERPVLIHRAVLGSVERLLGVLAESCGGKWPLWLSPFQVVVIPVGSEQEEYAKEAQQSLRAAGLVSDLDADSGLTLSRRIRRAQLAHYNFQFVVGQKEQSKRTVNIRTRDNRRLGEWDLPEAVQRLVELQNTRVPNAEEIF
inactive: [2] -0.02 | [3] -0.006 | [4] -0.084 | [5] -0.021 | [6] 0.044 | [7] -0.023 | [8] 0.041 | [9] -0.022 | [10] 0.004 | [11] 0.022 | [12] 0.024 | [13] 0.094 | [14] -0.002 | [15] 0.049 | [16] -0.173 | [17] 0.057 | [18] 0.009 | [19] 0.015 | [20] -0.094
active: [1] -0.487

SNX1 (UniProt Q13596)
active: [16] -0.319
inactive: [1] -0.021 | [2] -0.182 | [3] 0.042 | [4] -0.013 | [5] -0.003 | [6] -0.063 | [7] -0.165 | [8] 0 | [9] -0.027 | [10] -0.205 | [11] -0.134 | [12] -0.247 | [13] 0.028 | [14] -0.025 | [15] -0.214 | [17] -0.054 | [18] 0.049 | [19] -0.009 | [20] -0.252

TBCD (UniProt Q9BTW9)
inactive: [1] -0.017 | [2] -0.063 | [3] 0.049 | [4] -0.091 | [5] -0.078 | [6] -0.006 | [7] 0.022 | [8] 0.023 | [9] -0.024 | [10] 0.04 | [11] -0.069 | [12] 0.001 | [13] 0.061 | [14] -0.034 | [15] 0.058 | [16] -0.104 | [17] 0.041 | [18] 0.009 | [19] 0.004 | [20] -0.032

SMG1 (UniProt Q96Q15)
inactive: [1] -0.142 | [2] 0.061 | [3] -0.001 | [4] -0.038 | [5] -0.002 | [6] 0.055 | [7] 0.008 | [8] -0.047 | [9] 0.003 | [10] 0.018 | [11] 0.04 | [12] 0.012 | [13] -0.083 | [14] 0.016 | [15] 0.02 | [16] -0.024 | [17] -0.013 | [18] 0.098 | [19] 0.051 | [20] 0.033

SUCLG1 (UniProt P53597)
Chain of UniProt P53597 (P53597 whole entry, looked up): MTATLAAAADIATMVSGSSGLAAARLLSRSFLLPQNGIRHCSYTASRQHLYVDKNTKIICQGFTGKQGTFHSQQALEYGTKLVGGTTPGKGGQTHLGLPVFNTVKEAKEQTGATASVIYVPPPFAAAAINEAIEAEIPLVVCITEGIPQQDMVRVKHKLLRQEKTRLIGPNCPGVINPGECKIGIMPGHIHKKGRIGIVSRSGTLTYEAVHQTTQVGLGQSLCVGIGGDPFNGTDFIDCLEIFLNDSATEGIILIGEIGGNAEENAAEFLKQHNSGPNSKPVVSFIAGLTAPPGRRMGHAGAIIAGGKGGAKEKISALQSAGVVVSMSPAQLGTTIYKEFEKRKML
inactive: [1] -0.046 | [2] -0.107 | [3] 0.004 | [4] -0.107 | [5] 0.037 | [6] 0.051 | [7] -0.01 | [8] 0.041 | [9] -0.043 | [10] 0.003 | [11] 0.016 | [12] -0.028 | [13] 0.079 | [14] -0.072 | [15] 0.067 | [16] -0.048 | [17] -0.033 | [18] -0.004 | [19] -0.019 | [20] -0.012

SUGP1 (UniProt Q8IWZ8)
Chain of UniProt Q8IWZ8 (Q8IWZ8 whole entry, looked up): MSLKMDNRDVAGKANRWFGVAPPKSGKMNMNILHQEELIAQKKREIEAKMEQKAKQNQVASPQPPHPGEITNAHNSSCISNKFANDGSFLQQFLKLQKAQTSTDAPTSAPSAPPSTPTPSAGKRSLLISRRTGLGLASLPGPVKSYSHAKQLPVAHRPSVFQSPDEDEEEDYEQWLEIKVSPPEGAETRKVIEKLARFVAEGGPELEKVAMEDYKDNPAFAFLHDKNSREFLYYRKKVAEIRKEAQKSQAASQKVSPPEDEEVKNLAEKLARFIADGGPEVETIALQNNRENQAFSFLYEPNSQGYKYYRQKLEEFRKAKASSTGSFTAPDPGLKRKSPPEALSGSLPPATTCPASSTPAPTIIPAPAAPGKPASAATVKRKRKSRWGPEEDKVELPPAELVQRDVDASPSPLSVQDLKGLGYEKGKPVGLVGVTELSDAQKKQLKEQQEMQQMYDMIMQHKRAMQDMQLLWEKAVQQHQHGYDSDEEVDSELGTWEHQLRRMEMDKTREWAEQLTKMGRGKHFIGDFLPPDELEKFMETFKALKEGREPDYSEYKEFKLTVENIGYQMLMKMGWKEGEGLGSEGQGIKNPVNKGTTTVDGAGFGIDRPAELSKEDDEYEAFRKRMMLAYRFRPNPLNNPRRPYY
inactive: [1] 0.027 | [2] -0.01 | [3] 0 | [4] 0.026 | [5] -0.038 | [6] -0.007 | [7] 0.055 | [8] -0.02 | [9] -0.046 | [10] 0.032 | [11] 0.021 | [12] -0.001 | [13] 0.015 | [14] -0.064 | [15] -0.024 | [16] -0.077 | [17] 0.042 | [18] 0.09 | [19] -0.033 | [20] 0.019

SMAP (UniProt O00193)
Chain of UniProt O00193 (O00193 whole entry, looked up): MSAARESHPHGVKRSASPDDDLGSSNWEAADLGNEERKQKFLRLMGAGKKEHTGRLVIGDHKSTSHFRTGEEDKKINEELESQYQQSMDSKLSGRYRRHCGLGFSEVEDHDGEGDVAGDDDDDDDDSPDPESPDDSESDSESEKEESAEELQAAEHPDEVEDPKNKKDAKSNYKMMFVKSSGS
inactive: [1] -0.046 | [2] -0.154 | [3] -0.018 | [4] 0.005 | [5] -0.01 | [6] 0.02 | [7] 0.033 | [8] 0.051 | [9] -0.013 | [10] -0.016 | [11] 0.004 | [12] -0.06 | [13] -0.01 | [14] -0.082 | [15] 0.017 | [16] -0.032 | [17] 0 | [18] -0.03 | [19] 0.023 | [20] -0.015

STX7 (UniProt O15400)
Chain of UniProt O15400 (O15400 whole entry, looked up): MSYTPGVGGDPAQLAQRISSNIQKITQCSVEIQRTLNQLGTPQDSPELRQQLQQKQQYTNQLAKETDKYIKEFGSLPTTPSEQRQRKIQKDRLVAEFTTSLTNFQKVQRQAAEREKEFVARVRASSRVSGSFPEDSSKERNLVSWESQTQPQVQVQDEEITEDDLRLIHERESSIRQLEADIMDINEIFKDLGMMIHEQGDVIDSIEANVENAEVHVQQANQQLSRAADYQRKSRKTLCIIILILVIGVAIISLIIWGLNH
active: [20] -0.246
inactive: [1] 0.065 | [2] -0.071 | [3] 0.027 | [4] -0.023 | [5] -0.048 | [6] 0.013 | [7] -0.01 | [8] 0.045 | [9] -0.002 | [10] -0.118 | [11] 0 | [12] -0.187 | [13] 0.015 | [14] -0.042 | [15] -0.023 | [16] -0.18 | [17] -0.021 | [18] -0.055 | [19] 0.04
